Drawing on PubChem BioAssay AID463173 (ICCB-Longwood Screening Facility, Harvard Medical School, 2010), this text covers survival for 86 compounds.

Out of some 52,000 compounds screened, about 4,300 (8.3%) were called active. The full list was thinned out, with actives kept by preference. Values without a mark were called inactive. Cut-off read from the data, not from the text of the source: active = survival mostly below about 52% (no sharp cut-off); inactive = mostly above about 56%.

The test system of this test is DeltatarO mutant. Nature of the test: growth inhibition of S. aureus wild type versus tarO mutant, primary screen, teichoic acid synthesis inhibitors, RN4220, OD600 (AID 463173). Particulars: OD600, 18 h, hits give low values, screened at 18.75 µg/mL (by protocol).
Take `Cc1ccc(CNC(=O)CN2C(=O)CSc3c2c(C)nn3-c2ccccc2)cc1`: the survival is 89%.
As for `Cc1cc(S(=O)(=O)N2CCN(Cc3noc(CCC(=O)N4CCCCC4)n3)CC2)ccc1F`, the survival is 89%.
Turning to `CCCCn1c(=O)c2oc3ccccc3c2n(CC(=O)Nc2cc(C)ccc2C)c1=O`, the survival is 44% (active).
As for `Cc1ccc(C)c(S(=O)(=O)c2nnn3c2nc(NC2CCCCC2)c2sccc23)c1`, the survival is 40%.
With `Cc1ccc(N2CCN(C(=O)c3nn(C)c4c3CS(=O)(=O)c3ccccc3-4)CC2)c(C)c1`, the survival is 77%.
Next, `Cc1ccc(N2C(=O)SC(Nc3ccccc3)C2=O)cc1` (stereo unspecified): 83%; `COc1cccc(CNCCSc2nnnn2C)c1OCc1ccc(Cl)cc1`: 62%.
Next, `O=C(c1ccccc1)n1nc(-c2ccco2)nc1NCc1ccccc1Cl`: 103%; `COc1ccc(CCNC(=O)CCc2c(C)nc3c(c(C)nn3-c3ccc(C)cc3)c2C)c(OC)c1`: 107%; `CCSc1nn(CC(=O)Nc2cccc(CC)c2)c(N)c1S(=O)(=O)c1ccccc1`: 101%.
In the case of `O=C1C2C3C=CC(C3)C2C(=O)N1CCCCN1C(=O)C2C3C=CC(C3)C2C1=O` (stereo unspecified), the survival was 93%.
As to `CCCSc1ncc(Cl)c(C(=O)Nc2c(C(=O)c3ccc(C)cc3)oc3ccccc23)n1`, the survival is 56%.
For the compound `CN(CCCNC(=O)c1cc2c(Cl)nc3ccccc3c2s1)Cc1ccccc1`, the survival is 55%.
Next, `CCOc1ccccc1CNc1nc2nc(C)cc(C)n2n1`: 97%.
Next, `Cc1ccc(Cn2ccn(Cc3ccc(C)cc3)c(=O)c2=O)cc1`: 97%; `CCOC(=O)c1cc(-c2ccc(F)cc2)n(CCC(=O)Nc2cc(OC)cc(OC)c2)c1C`: 71%.
Next, `CCn1c(C(=O)Nc2c(C)cccc2C)cc2sc(Cl)cc21`: 60% (active); `CCc1ccc(-c2[nH]c3c(c2-c2sc(C)c(C(=O)OC)c2O)c(=O)[nH]c(=O)n3C)cc1`: 23% (active).
Turning to `Cc1ccc(-c2nnn3c2nc(NCC(C)c2ccccc2)c2ccccc23)cc1` (stereo unspecified), the survival was 91%.
In the case of `COc1ccccc1C(=O)Nc1nnc(S(=O)(=O)N2CCCCC2)s1`, the survival was 69%.
Next, `CCOc1cc(C)c(C(C)C)cc1S(=O)(=O)n1ccnc1CC`: -3% (active); `O=C(CN1CCC(n2nnc3ccccc32)CC1)N(C1CCCCC1)C1CCCCC1`: 100%.
For `CC1(C)Oc2ccc3ccc(=O)oc3c2-c2cn[nH]c21`, the survival was 69%.
For `O=C(NC1CC(=O)N(c2ccccc2)C1)c1ccc(Br)o1` (stereo unspecified), the survival is 87%.
Next, `Cc1ccc(-c2nc(CSc3nnc(C)n4c3cc3occc34)c(C)o2)cc1`: 72%; `Cc1nnc(NC(=O)C(C)N2CCCC2)s1` (stereo unspecified): 97%.
Next, `Cc1cccc(CNC(=O)c2cnc3sc(N4CCCCCC4)nn3c2=O)c1`: 99%; `Cc1ccc(Cn2ccnc2SCC(=O)NCc2ccc(F)cc2)cc1`: 101%.
`Cc1sc2c(c1C)c(=O)n(CCc1ccccc1)c(=O)n2Cc1cccc(F)c1`: the survival is 16% (active).
On to `Cc1cc2c(cc1NS(=O)(=O)c1ccc(Br)cc1)n(C)c(=O)c(=O)n2C`, for which the survival was 109%.
Under `Cc1ccc(C)c(C(=O)N2CCC(c3nc4c(nnn4Cc4ccccc4)c(=O)[nH]3)CC2)c1` stands 39% (active); under `COc1ccc(CCNS(=O)(=O)c2c(C)nc3sccn3c2=O)cc1OC`, 64%; under `COc1ccc(Cl)cc1NC(=O)COC(=O)CC(C)(C)CC1=NS(=O)(=O)c2ccccc2N1`, 70%.
Next, `CCc1cccc2sc(N3CCN(C(=O)C4CC4)CC3)nc12`: 94%.
As for `Cc1ccc(Cn2cc(S(=O)(=O)c3ccc(Cl)cc3)c(=O)c3cc4c(cc32)OCO4)cc1`, the survival is 77%.
Next, `O=C(CCOc1ccccc1)N(Cc1cccnc1)c1nc2c(Cl)cccc2s1`: 80%; `COc1ccc(NC(=O)c2cc3c(C)nn(-c4ccccc4)c3s2)c(OC)c1`: 59%; `CCCCc1ccc(-n2nc3ccc(NC(=O)c4cc5ccccc5o4)cc3n2)cc1`: 72%.
On to `COc1ccc2cc(CNc3ccccc3)c(=O)n(CC(=O)Nc3ccc(C)cc3C)c2c1`, for which the survival is 0% (active).
Next, `Nc1nonc1-c1nc2ccccc2n1CCn1c(-c2nonc2N)nc2ccccc21`: 82%; `CC(C)NC(=O)C(c1ccccc1)N1Cc2ccccc2C1=O` (stereo unspecified): 101%; `Cc1cc(C)c(NC(=O)C(C)n2nc(-c3ccc(C)c(C)c3)ccc2=O)c(C)c1` (stereo unspecified): 63%.
Under `CC(=O)N1CCC(N(Cc2ccco2)C(=O)Nc2cccc(C)c2)CC1` stands 130%; under `CC(CCO)Nc1nc2c(c(=O)n(C)c(=O)n2C)n1Cc1ccc(Br)cc1` (stereo unspecified), 140%.
Under `COc1ccccc1-c1c(C)nn2c(C(F)(F)F)cc(-c3ccccc3)nc12` stands 41%.
With `CC(C)CCNC(=O)CCCn1c(=O)c2cccn2c2ccccc21`, the survival was 68%.
As to `CC(=O)Nc1nonc1-c1nnc(SCc2ccccc2F)n1C`, the survival was 46%.
On to `Cc1ccccc1C(=O)Nc1nnc(S(=O)(=O)N2CCCCCC2)s1`, for which the survival was 47% (active).
Next, `Cc1ccc(N2CC(NC(=O)c3ccc(S(=O)(=O)N4CCCC4)cc3)CC2=O)cc1C` (stereo unspecified): 83%.
Next, `Cc1c(NC(=O)c2cc3ccccc3o2)cccc1-c1nc2ccccc2o1`: 36% (active); `Cc1ccc(-c2nnc(Nc3ccc(O)cc3)c3ccccc23)cc1S(=O)(=O)N1CCOCC1`: 65%; `Cc1ccc2nc(COc3ccccc3NC(=O)c3ccc(F)cc3)cc(=O)n2c1`: 20% (active).
Next, `Cc1ccccc1-c1nc(CNC(=O)Nc2ccccc2)c(C)o1`: 89%; `Cc1ccc(Oc2nc3c(c(=O)n(Cc4ccccc4Cl)c(=O)n3C)n2C)cc1C`: 61%.
`Cc1ccc(O)c(NC(=O)CCSc2nc(-c3ccco3)cc(C(F)(F)F)n2)c1`: the survival is 28% (active).
Next, `CCCOC(=O)c1ccc(Nc2nc3ccccc3nc2-n2nc(C)cc2C)cc1`: 24% (active); `CCc1c(C)c2ccc3c(c2oc1=O)CN(Cc1ccccc1)CO3`: 99%; `O=C(CSc1ncc(-c2ccccc2)[nH]1)Nc1cccc(O)c1`: 89%.
In the case of `CC1CN(C(=O)N2CCC(C(=O)NCCC3=CCCCC3)CC2)c2cc(Cl)ccc2O1` (stereo unspecified), the survival was 65%.
For `COc1ccc(NC(=O)Cn2nnc(C(=O)NCc3ccc4c(c3)OCO4)c2N)cc1`, the survival was 76%.
For `COc1cccc(CNC(=O)CSc2ncc3c(n2)-c2cc(Cl)ccc2N(C)S3(=O)=O)c1`, the survival was 92%.
Under `CCc1ccc(NC(=O)c2ccc3c(O)c(S(=O)(=O)c4ccc(Cl)cc4)c(=O)[nH]c3c2)cc1` stands 75%.
Next, `Cc1cccc(-c2nc3cc(NC(=O)c4ccc(OCC(C)C)cc4)ccc3o2)c1`: 113%.
As for `O=C(Nc1cccc(F)c1)C1CCN(S(=O)(=O)c2cccc3nsnc23)CC1`, the survival is 83%.
Take `c1ccc(-c2cn(-c3ccccc3)c3ncnc(N4CCN(c5ccccc5)CC4)c23)cc1`: the survival is 90%.
As for `Cc1cc(NS(=O)(=O)c2ccc(NC(=O)COc3ccccc3Br)cc2)no1`, the survival is 67%.
Take `CCOc1ccc(C2C(C(N)=O)=C(C)Nc3nc(-c4cccc(Cl)c4)nn32)cc1OC` (stereo unspecified): the survival was 74%.
Next, `CCC(c1nnnn1CCOC)N(Cc1cc2ccc(OC)cc2[nH]c1=O)C1CCCC1` (stereo unspecified): 92%; `CCc1ccccc1NC(=O)Cn1c(=O)nc(-c2ccccc2)c2ccccc21`: 90%; `COc1ccccc1NC(=O)CSc1ncc2c(n1)-c1ccccc1N(Cc1ccccc1C)S2(=O)=O`: 101%.
In the case of `Cc1ccc(C)c(NC(=O)CSc2nc3nccnc3c(=O)n2CCc2c[nH]c3ccccc23)c1`, the survival is 37% (active).
Regarding `Cn1c(=O)c2c(-c3ccccc3)n3c(c2n(C)c1=O)C(c1ccco1)Nc1ccccc1-3` (stereo unspecified), the survival was 77%.
Next, `Cc1ccc(C(=O)Nc2ccc(S(=O)(=O)N(Cc3ccccc3)c3ccccc3)cc2)cc1`: 65%; `CCOC(=O)c1c(C)[nH]c(CCC(=O)NCc2ccccc2C)c1C`: 80%; `Cc1ccc(S(=O)(=O)Nc2nnc(CC(C)(C)C)s2)cc1`: 87%.
Turning to `COc1ccc(NC(=O)C(=O)Nc2ccc3nc4n(c(=O)c3c2)CCCCC4)c(OC)c1`, the survival is 84%.
As for `Cc1nc(N2CCCC2)c2c(C(=O)Nc3cccc(Cl)c3)c(C)oc2n1`, the survival was 20% (active).
For the compound `CCCn1c(N)nc2c1c(=O)[nH]c(=O)n2C`, the survival was 71%.
Under `COc1ccc(-c2nc3ccccc3o2)cc1NC(=O)C(C)Oc1ccc(Cl)cc1Cl` (stereo unspecified) stands 38% (active); under `Cc1ccc(CN2CCN(C3CCN(S(=O)(=O)N(C)C)CC3)C(=O)C2=O)cc1`, 82%; under `COc1cccc(C(=O)N(Cc2cccnc2)c2nc3c(OC)ccc(C)c3s2)c1OC`, 73%.
Next, `COC(=O)c1ccc(C(=O)Nc2ccc(-c3nc4cc(NC(=O)c5ccc(C(=O)OC)cc5)ccc4o3)cc2)cc1`: 60%; `O=C(CNS(=O)(=O)c1cccs1)N1CCN(c2ccccc2Cl)CC1`: 45% (active); `O=C(Nc1ccc(Cl)cc1)N1CCC(CN2CCCC2)CC1`: 84%.
In the case of `CCOC(=O)c1c(NC(=O)c2cc(-c3cccc(OC)c3)on2)sc2c1CCCC2`, the survival is 46% (active).
Turning to `Cc1ccc(C)c(CSc2nc3ccncc3n2Cc2nc(-c3ccccc3Cl)oc2C)c1`, the survival is 71%.
